Only some compounds are listed: those with a hit (about 3.1% of all), similar ones and a draw of the others.
PNC inhibitor – blocks assembly of the perinucleolar compartment. PC3M PTB-GFP, PNC prevalence imaging, 16 h; active compounds read low. activity change (PNC), negative = inhibition, % at 10 µM. hit rate 3.1% among 140,000;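 active = readout at or below -70, meaning at least 70% loss of cells showing the perinucleolar compartment, a nuclear body marking cancer cells; inconclusive = readout between -30 and a set limit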;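 also: plate controls were DMSO wells for no effect and camptothecin positive control wells for full effect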
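Compounds are pinned in duplicate onto adhered PC3M cells stably expressing GFP-tagged PTB and incubated 16 h at 37 C. Cells are then fixed, nuclei stained with Hoechst, and PNC-positive cells counted.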
12-hLO inh – 12-hLO (ALOX12) enzyme inhibition. P18054. purified 12-hLO, xylenol orange hydroperoxide absorbance. Potency, µM (doses to about 57.1 µM), for inactives: at the highest dose activity change, negative = inhibition, most hits filed as inhibitors. hit rate 0.12% among 150,000. AID 1452; also: potency is read from the fitted curve at half-maximal effect; nearly all actives have a fitted effect of over 55% in size
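150 nM 12hLO, 25 mM Hepes pH 7.0 + 0.01% Triton X-100; cpd preinc 15 min RT; 40 uM arachidonic acid, 30 min RT; Fe-XO 30 min; A573/A405 ratio as read-out.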
15-hLO-2 inh – 15-hLO-2 (ALOX15B) enzyme inhibition; O15296; purified 15hLO-2, xylenol orange hydroperoxide absorbance; Potency, µM (series often up to 57.1 µM), inactives show at the top dose activity change, negative = inhibition, actives largely listed as inhibitors; hit rate 0.56% among 110,000; AID 881; also: potency is read from the fitted curve at half-maximal effect; nearly all actives have a fitted effect of over 60% in size
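Screening format was qHTS against 50 nM purified 15hLO-2 in Hepes pH 7.5 with detergent. Activity follows hydroperoxide formation from 45 uM arachidonic acid, measured as 573:405 nm absorbance ratio of the ferric-xylenol orange complex.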
* marks the source's active call; other numbers are inactive results; u = inconclusive; x = no result shown; [ ] = dose if it differs, or a comment. Unless noted, calls follow the shape of the dose curve; as a rule, active = well fitted curve in the direction sought with a large enough effect; inconclusive = small, poorly fitted or top-dose-only effect, or another doubt; inactive = no such curve, though single readings can be large; an effect the other way counts as inactive or inconclusive. Unless noted, % is scaled to controls: 0 for no effect and ±100 for the full control effect.

SMILES	PNC inhibitor	12-hLO inh	15-hLO-2 inh
Cc1nc2ccccc2cc1C[N+]12CN3CN(CN(C3)C1)C2	x	-17%[11.4 µM]	-20%[11.4 µM]
N[C@@H](CP(=O)(O)O)C(=O)O	x	-3%[11.4 µM]	-6%[11.4 µM]
Cc1cc(OC(=O)CCCNC(=O)OC(C)(C)C)c2c3c(c(=O)oc2c1)CCC3	-10	-2%	2%
CN1C2CCC1/C(=C/c1ccccn1)C(=O)/C2=C\c1ccccn1	-109*	-1%	x
Cc1cc(OC(=O)CCNC(=O)OC(C)(C)C)c2c3c(c(=O)oc2c1)CCC3	-109*	3%	-7%
Cc1cc2c(C(C)C)c(O)c(O)c(C=O)c2c(O)c1-c1c(C)cc2c(C(C)C)c(O)c(O)c(C=O)c2c1O	u	u	3.5µM*
CCC(=Nc1ccc(OC)cc1OC)c1c(O)[nH]c(=O)[nH]c1=O	-96*	-6%	-4%
Nc1c2c(nc3sc4c(c13)CCCCC4)CCCC2	-113*	3%	x
COC(=O)[C@H](N)CCCN=C(N)N[N+](=O)[O-]	x	-1%	11%
Cc1[nH]c2ccccc2c1/C=N/O	-86*	-7%	-1%
COCc1cc(C)c(C#N)c(=S)[nH]1	9	0%	u
CCCCN1C(=O)/C(=C/C=C/c2ccco2)C(=O)NC1=S	-88*	u	x
O[C@H](CN1CC1)[C@@H](O)CN1CC1	x	-2%[11.4 µM]	-3%[11.4 µM]
Cc1c(N=Cc2c(O)n(Cc3ccccc3)c(=O)[nH]c2=O)c(=O)n(-c2ccccc2)n1C	6	-1%	x
COc1cccc(CN2CCCCC2c2cccnc2)c1 (stereo unspecified)	-83*	-4%	4%
O=S(=O)(NCCO)c1cc[c]([Sb](=[O])([OH])[OH])cc1	x	4%[11.4 µM]	5%[11.4 µM]
C=CCOCC1CO1 (stereo unspecified)	x	-2%	5%
CSSC	x	0%	2%
Cn1c(=O)cc(OCCCC(=O)N2CCC3(CC2)OCCO3)c2ccccc21	u	-3%	4%
C=CCOC(=O)C1=C(C)OC(N)=C(C#N)[C@@]12C(=O)N(CC(N)=O)c1ccccc12	28	-3%	-1%
CC(C)=C[C@H]1[C@@H](C(=O)OCc2cc3c(cc2Cl)OCO3)C1(C)C	x	4%[11.4 µM]	-2%[11.4 µM]
c1ccc(CCN2CCC(N3CCN(c4ccccc4)CC3)CC2)cc1	-100*	1%	49%
c1ccc2c(c1)CC1CNCc3cccc(c31)S2 (stereo unspecified)	-117*	0%	x
N[C@H](CCl)C(=O)O	x	-3%	-5%
CCC(=NCCC(c1ccccc1)c1ccccc1)c1c(O)[nH]c(=O)[nH]c1=O	-96*	-2%	x
SMILES	PNC inhibitor	12-hLO inh	15-hLO-2 inh
c1ccc2c(c1)[nH]c1cnccc12	u	2%	2%
O=[N+]([O-])c1ccc(O[C@H]2O[C@@H](CO)[C@@H](O)[C@@H](O)[C@@H]2F)c([N+](=O)[O-])c1	x	-5%	-2%
CCC(=Nc1cc(OC)ccc1OC)c1c(O)[nH]c(=O)[nH]c1=O	48	0%	-5%
Cc1cccn2c(NCC3CCCO3)c(C(C)C)nc12 (stereo unspecified)	-127*	1%	-5%
Cc1c(N=Cc2c(O)n(Cc3ccco3)c(=O)[nH]c2=O)c(=O)n(-c2ccccc2)n1C	-82*	4%	-2%
Cn1c(=O)cc(OCC(=O)N2CCC3(CC2)OCCO3)c2ccccc21	-95*	0%	7%
Cc1ccc(N2C(=O)NC(=O)/C(=C/C=C/c3ccco3)C2=O)cc1	u	-12%	x
CCN(N=O)C(N)=O	x	0%	-1%
CCC(=NCc1ccco1)c1c(O)[nH]c(=O)[nH]c1=O	36	-3%	-1%
O=P(O)(OP(=O)(O)c1ccccc1)c1ccccc1 (tested in a mixture with another compound)	x	1%[11.4 µM]	1%[11.4 µM]
CSC1=NP(=S)(SC)N2CCCC2=C1C#N (stereo unspecified)	8	-2%	-13%
CCCN1CCC[C@H](c2cccc(C#N)c2)C1	x	4%	6%
O=c1cc(-c2ccc(O)c(O)c2)oc2cc(O)cc(O)c12	x	u	16µM*
CN[C@H]1C[C@H]2O[C@@](C)([C@H]1OC)n1c3ccccc3c3c4c(c5c6ccccc6n2c5c31)C(=O)NC4	-115*	7%	x
COC(=O)C[C@]1(C(=O)OC)CN(C#N)N(c2ccc(Cl)cc2)C12c1ccccc1-c1ccccc12	-100*	-4%	x
[N-]=[N+]=NCC(=O)c1c[nH]c(=O)[nH]c1=O	x	0%[11.4 µM]	1%[11.4 µM]
CC(C)n1cc2c3c(cccc31)[C@@H]1C[C@H](C(=O)O[C@@H](C)[C@H](C)O)CN(C)[C@H]1C2	x	-2%	19%
COc1ccc(C(C)=O)cc1CC(C(=O)c1ccc(C)c(C)c1)N(C)C (stereo unspecified)	17	-1%	x
COc1ccc(CN2CCCCC2c2cccnc2)cc1C (stereo unspecified)	34	-1%	10%
C/C(Cl)=C/CC1(CN2CCCC2=O)C(=O)NC(=O)NC1=O	-122*	2%	-4%

Source: PubChem BioAssay
